# From publication PMC4336329 (PLoS ONE, 2015)
# The whole screen tested about 310,000 compounds, of which about 2,200 (0.71%) showed an effect of 50% or more. Effects have a minus sign here. Many of the other results were omitted from the sample, so strong results are more common in it than they were.
# Molecular target: human ether-à-go-go-related gene (hERG) potassium channel (human, UniProt Q12809)
# Experiment: primary screen, population patch clamp on CHO cells stably expressing hERG; higher = less effect of the substance
# Sequence of human ether-à-go-go-related gene (hERG) potassium channel (Q12809 whole entry, looked up): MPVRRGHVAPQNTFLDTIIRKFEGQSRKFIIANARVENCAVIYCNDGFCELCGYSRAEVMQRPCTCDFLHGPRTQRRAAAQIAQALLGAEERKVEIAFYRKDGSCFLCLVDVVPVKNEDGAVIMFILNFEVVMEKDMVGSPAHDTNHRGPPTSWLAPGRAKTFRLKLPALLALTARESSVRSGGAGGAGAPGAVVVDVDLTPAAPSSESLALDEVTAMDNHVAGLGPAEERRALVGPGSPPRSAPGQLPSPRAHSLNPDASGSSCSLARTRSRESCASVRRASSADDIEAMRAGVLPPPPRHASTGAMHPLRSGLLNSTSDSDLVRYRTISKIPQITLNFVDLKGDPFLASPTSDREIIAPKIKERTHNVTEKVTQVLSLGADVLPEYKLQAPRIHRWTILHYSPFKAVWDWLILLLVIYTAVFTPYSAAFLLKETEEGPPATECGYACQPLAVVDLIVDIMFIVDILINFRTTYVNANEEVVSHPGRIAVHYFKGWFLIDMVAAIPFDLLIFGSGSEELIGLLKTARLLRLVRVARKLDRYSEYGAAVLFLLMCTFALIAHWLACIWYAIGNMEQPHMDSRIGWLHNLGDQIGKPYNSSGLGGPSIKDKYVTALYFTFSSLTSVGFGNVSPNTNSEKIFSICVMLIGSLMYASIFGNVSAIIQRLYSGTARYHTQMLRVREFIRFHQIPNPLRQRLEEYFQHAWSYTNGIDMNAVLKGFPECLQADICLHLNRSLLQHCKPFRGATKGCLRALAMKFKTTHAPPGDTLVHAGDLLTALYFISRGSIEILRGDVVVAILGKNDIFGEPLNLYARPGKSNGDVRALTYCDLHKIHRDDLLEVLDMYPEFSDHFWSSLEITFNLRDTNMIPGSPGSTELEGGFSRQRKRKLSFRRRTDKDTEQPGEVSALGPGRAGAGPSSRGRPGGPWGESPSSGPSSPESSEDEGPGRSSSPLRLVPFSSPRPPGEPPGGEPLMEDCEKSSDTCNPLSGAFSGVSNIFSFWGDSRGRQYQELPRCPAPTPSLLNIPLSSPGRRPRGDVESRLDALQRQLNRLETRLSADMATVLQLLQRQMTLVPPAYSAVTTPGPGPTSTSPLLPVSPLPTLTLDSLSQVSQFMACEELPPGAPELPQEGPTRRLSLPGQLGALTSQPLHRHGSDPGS
row,Structure (SMILES),"hERG current change (%, negative = inhibition) at 1uM [%]"
1,CC1CCN(CCc2nc3cc(NS(=O)(=O)c4ccc(F)cc4)ccc3n2C)CC1,-54.8
2,COc1ccc(OC)c(-n2c(CN3CCC(C(N)=O)CC3)nc3ccccc3c2=O)c1,7.22
3,CCN1CCN(c2ccc(S(=O)(=O)N3CCCCC3)cc2NC(=O)c2ccc([N+](=O)[O-])s2)CC1,-13.8
4,COc1ccc(CNCCc2ccc(Cl)cc2Cl)cc1,13.2
5,CC(OC(=O)c1cccc(-n2cnnn2)c1)c1nc2ccccc2c(=O)[nH]1 (centres unmarked),7.2
6,Cc1ccc(NCCC(=O)c2cccs2)cc1C,5.33
7,COc1cccc(N2CC(C(=O)N3CCC4(CC3)CC(=O)c3ccccc3O4)CC2=O)c1 (centres unmarked),3.79
8,CC(C)=CCN1CCC(n2nccc2NC(=O)c2ccccc2Cl)CC1,-43
9,Cc1ccc2[nH]c(=O)c(CN(CCCN(C)C)C(=O)Nc3ccc(F)cc3)cc2c1,-37
10,CCN(CC)c1ccc(CNc2nc3ccccc3n2CCN2CCOCC2)cc1,-76.1
11,S=C(Nc1ccc2snnc2c1)N1CCN(c2ccccn2)CC1,10
12,CN1CCN(CC(O)COc2ccc(Cl)cc2)CC1.Cl (centres unmarked),-5.93
13,Clc1ccc2[nH]c3c(NCCN4CCOCC4)ncnc3c2c1,-2.76
14,Cc1ccc(CN2CCN(Cc3ccc(-n4cccn4)cc3C)CC2CCO)cc1 (centres unmarked),-83.8
15,Cn1c(-c2ccc(Br)cc2)cnc1NCc1ccc(C#N)cc1.O=C(O)C(=O)O,-77.2
16,O=C(NCCc1ccc(F)cc1)c1cc([N+](=O)[O-])ccc1N1CCOCC1,-98.2
17,O=C(Nc1ccccc1)c1cc(S(=O)(=O)N2CCCCC2)ccc1N1CCOCC1,12.6
18,NC(=O)CSc1nnc(CNc2ccc(F)cc2)n1CC1CCCO1 (centres unmarked),-1.77
19,Cc1ccc(C(=O)NC(=S)N(C)C2CCCCC2)cc1,6.79
20,COc1ccc(NC(=O)c2cccc(S(=O)(=O)N3CCCC3)c2)cc1OC,2.14
21,CCOC(=O)/C(C#N)=N/Nc1ccccc1C#N,11.2
22,O=C1N(Cc2cccc(Cl)c2)C[C@@H]2C[C@@H](c3cccn3-c3cccnc3)N3CCC[C@@]123,3.63
23,COc1ccccc1C(=O)Nc1ccnn1C1CCN(C/C=C/c2ccccc2)CC1,-85.6
24,CC1CCN(CCCCOc2ccc(Br)cc2)CC1,-30.4

row,Structure (SMILES),"hERG current change (%, negative = inhibition) at 1uM [%]"
1,Cl.OC(COCc1ccccc1)CN1CCCC1 (centres unmarked),1.21
2,O=C(CN1CCN(CCC(=O)Nc2ccccc2F)CC1)Nc1ccc(F)cc1,-78.3
3,CNC(=O)c1[nH]cnc1C(=O)N[C@@H](CCCCNC(=O)OC(C)(C)C)C(=O)OC(C)(C)C,13.6
4,CC(=O)N1CCN(c2ccc(NC(=O)c3ccc(Br)o3)cc2Cl)CC1,-1.25
5,O=C(CN1CCN(c2ccc(F)cc2)CC1)Nc1ccc(-n2cnnn2)cc1,8.42
6,O=C(N/C(=C\c1ccc(Cl)cc1)C(=O)N1CCOCC1)c1ccc([N+](=O)[O-])cc1,-88.2
7,COc1ccc(CNCCc2ccc(Cl)cc2)cc1OCc1ccccc1,-52.2
8,COc1ccc(C(=O)NC2CC2)cc1OC1CCN(Cc2ccc(Cl)cc2)CC1,-86.8
9,CC(NCC(=O)Nc1ccccc1C(=O)NC1CC1)c1ccc(S(C)(=O)=O)cc1 (centres unmarked),10.9
10,COc1ccc(Cl)cc1C(=O)Nc1ccccc1N1CCN(C(=O)C(C)C)CC1,-19.6
11,C[n+]1c2n(c3ccccc31)N=C(c1ccccc1)CS2.[Br-],-17.3
12,N=c1c2c(-c3ccccc3)c(-c3ccccc3)n(Cc3ccccc3)c2ncn1CCO,0.416
13,O=C(Nc1ccc(Cl)c(Cl)c1)N(CCCN1CCOCC1)Cc1cccs1,-41.8
14,Cc1ccc(-n2c(-c3ccccc3)c[n+]3c2CCc2ccccc2-3)c(C)c1.[Br-],-82.5
15,COc1ccccc1N1CCN(CCCCOc2c(OC)cccc2OC)CC1.O=C(O)C(=O)O,-38.6
16,O=C(N/N=C/c1c(O)ccc2ccccc12)c1cccc(C(F)(F)F)c1,13.9
17,Cl.Clc1ccc(CN2C3=NCCCN3c3ccccc32)c(Cl)c1,-28.2
18,CC1CC(C)CN(C(=S)Nc2ccc(OC(F)F)cc2)C1 (centres unmarked),-45.1
19,Cc1ccc(NC(=S)NC(=O)c2ccc(Br)o2)c(C)c1,13.3
20,Cc1ccc(-c2cc(-c3ccc(C)cc3)[n+](-c3ccc(C(=O)O)cc3)c(-c3ccc(C)cc3)c2)cc1.[O-][Cl+3]([O-])([O-])[O-],17.7
21,O=C(C1=C(O)C(=O)N(CCCN2CCOCC2)C1c1ccc(Cl)cc1)c1cc2ccccc2o1 (centres unmarked),15.8
22,COc1ccc(-n2ccnc(SCC(=O)NC3CCCC3)c2=O)cc1,-4.46
23,O=C(Cc1ccc(Cl)cc1)N1CCc2ccccc2C1,21.7
24,COc1ccc(C(=O)C2CCCN(Cc3ccc(C)s3)C2)cc1OC (centres unmarked),-32.5

row,Structure (SMILES),"hERG current change (%, negative = inhibition) at 1uM [%]"
1,OCC1(CCc2ccccc2)CCN(Cc2cccn2-c2cccnc2)CC1,-23.3
2,CC1=C(C(N)=O)C(c2ccc(Br)cc2)n2nc(CCCO)nc2N1 (centres unmarked),13.1
3,Cc1nc(N2CCN(C(=O)COc3ccccc3)CC2)c2c(C)c(C)sc2n1.Cl,-29.3
4,COc1ccc(CC(=O)Nc2ccc(-c3noc(-c4ccccc4OC)n3)cc2)cc1,-11.7
5,O=C(NCC(=O)N1CCN(C/C=C/c2ccccc2)CC1)c1ccc(OC(F)F)cc1,-50.4
6,COc1cccc(CNC(=O)CCC2CCCN(C/C=C/c3ccccc3OC)C2)c1 (centres unmarked),-34.5
7,O=C(Cn1nc(-c2ccccc2)ccc1=O)Nc1ccc(-n2cnnn2)cc1,9.23
8,Cc1ccc(Oc2nc(C(F)(F)F)nc3ccccc23)cc1,6.66
9,CCC(C)NCCCOc1ccc([N+](=O)[O-])cc1.O=C(O)C(=O)O (centres unmarked),-73.7
10,Cc1ccccc1CC1CCN(CCCNC(=O)Nc2ccccc2)CC1,-34.1
11,CCS(=O)(=O)Nc1ccc(C2=NN(C(=O)c3ccco3)C(c3cccc(F)c3)C2)cc1 (centres unmarked),0.693
12,O=S(=O)(N/N=C/c1cn(Cc2ccccc2)c2ccccc12)c1ccccc1,6.23
13,O=C(NC(CC(=O)N1CCN(c2ccc([N+](=O)[O-])cc2)CC1)c1ccccc1)c1ccccc1Cl (centres unmarked),-69
14,COc1cccc(C(=O)Nc2ccncc2)c1OC,9.58
15,CCOc1ccc(-n2c(-c3ccc(OC)cc3)c[n+]3c2CCCCC3)cc1.[Br-],-39.1
16,COc1ccc2cc(C3(C)NC(=O)N(CC(=O)Nc4c(C)n(C)n(-c5ccccc5)c4=O)C3=O)ccc2c1 (centres unmarked),0.395
17,Cc1nc2ccc([N+](=O)[O-])cc2c(=O)n1Cc1ccc([N+](=O)[O-])cc1,-76.5
18,CCN(CC)CCSc1nc2ccccc2n1Cc1ccccc1.Cl,-79
19,CC(C)C(NC(=O)c1c(F)cccc1F)C(=O)NCC(c1ccccc1)N(C)C (centres unmarked),7.89
20,C=C(C)CNC(=O)CCc1nnc(C2(c3ccc(Cl)cc3)CCC2)o1,12.3
21,Cc1ccc(COC(=O)c2cc([N+](=O)[O-])ccc2N2CCOCC2)cc1,-21
22,CCOc1ccc2nc(N3CCC(C(=O)N4CCN(c5ccccn5)CC4)CC3)sc2c1,-17.4
23,CCN(CC)Cc1cc(NC2=NS(=O)(=O)c3ccccc32)ccc1OC(=O)C(C)C.Cl,5.53
24,COCCNC(=S)NC12CC3CC(CC(C3)C1)C2,11.3

row,Structure (SMILES),"hERG current change (%, negative = inhibition) at 1uM [%]"
1,O=C(CC1NCCNC1=O)Nc1cccc([N+](=O)[O-])c1 (centres unmarked),6.97
2,CCC1(CC)NC(=O)N(CC(=O)OCC(=O)Nc2ccc(C(F)(F)F)cc2)C1=O,2.71
3,O=C(OCc1ccc([N+](=O)[O-])cc1)C1CC(=O)N(c2ccccc2)C1 (centres unmarked),-36
4,CC(C)NC(=S)N=Nc1c(O)[nH]c2ccc([N+](=O)[O-])cc12,18.4
5,CCS(=O)(=O)N1CCN(S(=O)(=O)c2ccc3ccccc3c2)CC1,13
6,COc1ccccc1NC(=O)/C=C1\SCC(=O)N1C,2.4
7,Brc1ccc(-c2cnco2)cc1,9.53
8,Cc1cccn2c(=O)nc(SCC(=O)N3CCC(C)CC3)nc12,2.05
9,CCOc1ccc(N(C(=O)c2cnsn2)C(C(=O)NC2CCCCC2)c2ccncc2)cc1 (centres unmarked),-52.1
10,COc1cccc(CN2CCCN(S(=O)(=O)c3ccc(Br)cc3)CC2)c1,-22.3
11,Cc1oc(-c2cccc(Cl)c2)nc1CN1CCC(C(=O)NCCCN2CC(C)CC(C)C2)CC1 (centres unmarked),13.9
12,COc1ccc(-c2n[nH]c(C)c2-c2ccc(Cl)cc2)c(O)c1,10.2
13,Cc1ccc(-c2sc(C)nc2CC(=O)O)cc1,7.75
14,CCOCCCN(C)C1CCN(C(=O)c2oc3ccccc3c2NC(=O)c2ccc([N+](=O)[O-])cc2)CC1,-85.2
15,COc1cccc(C(=O)Nc2ccc(Cl)c(C(F)(F)F)c2)c1,8.09
16,COCCn1c(=N)c(S(=O)(=O)c2ccc(Br)cc2)cc2c(=O)n3ccccc3nc21,9.15
17,CCOc1cc(C2NC(=O)NC(C)=C2C(=O)OC(C)CC)cc(Br)c1O (centres unmarked),10.2
18,COc1ccc(C(=O)N2CCN(CCc3ccccc3)CC2)cc1[N+](=O)[O-],-73.5
19,COc1ccc(Cn2nnnc2C(c2ccc(F)cc2)N2CCN(C3CCCC3)CC2)cc1 (centres unmarked),-15
20,O=C(CN1CCN(Cc2ccc3c(c2)OCO3)CC1)Nc1ccc(F)cc1,-82.6
21,CCN(CC)c1ccc(/C=C/c2ccc3ccc(OC)cc3[n+]2CC)cc1.[I-],-85
22,O=[N+]([O-])c1cccc2c(N3CCOCC3)ccnc12,10
23,Cc1ccc(S(=O)(=O)Nc2cccc(C(=O)NCc3ccc(S(N)(=O)=O)cc3)c2)cc1,12.7
